# Screening results as filed in PubChem.
# KDM5B inhibitor – blocks human KDM5B histone demethylase activity | KDM5B demethylase, FDH-coupled NADH fluorescence (FDH is formaldehyde dehydrogenase) | Q9UGL1 | Potency, µM (highest dose often 57.7 µM), actives largely listed as inhibitors | 220,000 tested, 2.6% active | AID 1347165; active = well fitted inhibition curve with a large enough effect; inconclusive = small, poorly fitted or top-dose-only effect; inactive = no such curve, though single readings can be large or run the other way; also: potency is read from the fitted curve at half-maximal effect; 0% is about no effect; nearly all actives have a fitted effect of over 70% in size
#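 Measured: NADH fluorescence change, 30 min, RT. System: KDM5BΔAP 200 nM final, H3K4me3 peptide, α-KG, Fe(II), ascorbate, NAD⁺ plus FDH, pH 7.5 HEPES. Compounds: titrated, 10 min pre-incubation with enzyme.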
# IP6K1 inh – IP6K1 kinase inhibition | Q92551 | IP6K1 kinase, ADP-Glo luminescence, 2 h; stronger effect = lower value | activity change, % (series mostly up to about 58 µM) | 140,000 tested, 0.81% active; in the data active = activity change below about -25%; also: % is scaled to controls: 0 for no effect and ±100 for the full control effect
#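 ADP-Glo luminescence measures ADP made by human IP6K1 during a 2 h RT reaction with ATP/IP6 (mix at 1.3 mM/130 uM); top library doses 57.5 and 19.1 uM final.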
# * marks the source's active call; other numbers are inactive results; i = inactive; ? = inconclusive; / = no result given. In the library only some 2.7% were active in any assay of this set; here they are far more common.
SMILES,KDM5B inhibitor,IP6K1 inh
c1cncc(-c2cc3c(cn2)CN(Cc2ccncc2)CCN3)c1,?,-2.3
NC(=O)c1ccc(NC(=O)c2cc3n(n2)CC(c2ccc(Br)cc2)OC3)cc1 (stereo not given),25.1µM*,-0.1
COCCNC(=O)c1ccc2c(c1)C1(CCN(CC3CC3)C1)CN2Cc1ccccc1 (stereo not given),35.5µM*,12.3
CC(=O)NCC(=O)N1Cc2ccccc2CC2(CCCCN2CC2CCNC2)C1 (stereo not given),2.82µM*,-8.8
COc1ccc(OC)c(C(C)NC(=O)Cc2cccs2)c1 (stereo not given),i,/
CCn1c(C2CCN(C(=O)c3cc(F)cc(F)c3)CC2)nn(C)c1=O,i,-12.5
O=C(c1n[nH]c2c1CCCCCC2)N1CCc2nc3cc(-c4ccccc4)[nH]n3c(=O)c2C1,?,7.4
CN1C[C@@H](NC(=O)c2cccs2)C[C@H]1c1nc(-c2ccc(F)cc2)no1,?,3.3
O=C(NCc1ccc(-c2ccc(F)cc2)o1)C1CC(=O)N(Cc2cccnc2)C1 (stereo not given),25.1µM*,0.4
COCC(=O)N[C@H]1CO[C@H]2[C@@H]1OC[C@@H]2Nc1nccc(-c2cccc(F)c2)n1,35.5µM*,-4.6
CCN(CC)CCNC(=O)c1ccc2c(c1)n(Cc1cccc(F)c1)c(=O)c1ccnn12,28.2µM*,1.0
S=C(Nc1ccc(Cl)cc1Cl)NC1CC1,i,/
Cc1nc2c(C(=O)O)cnn2c(C)c1Cc1ccccc1,?,8.2
CC1CCN(S(=O)(=O)c2ccc3c(c2)CCN3C(=O)Nc2ccc(F)cc2)CC1,i,/
c1ccc(CN(Cc2ccccn2)[C@H]2C[C@H]3CCOC[C@@]3(c3ccccc3)C2)cc1,/,-5.0
CCOCC1(C)COc2ccc(C(=O)Nc3ccc(F)c(Cl)c3)cc2N1 (stereo not given),?,-1.2
COc1nccnc1NC1CCN(C(=O)c2ccc3[nH]ccc3c2)CC1,?,-6.5
Cc1nn(-c2ccccc2)c2c1C(C)N(C1CCCN(C(=O)c3ccc(Cl)nc3)C1)C2=O (stereo not given),/,8.0
COC(=O)c1ccc2nc(CO[C@H]3CN(Cc4ccc5ccccc5n4)C[C@H]3F)[nH]c2c1,?,0.2
[2H]C1=C([2H])C([2H])(CC(=C)C)[N+](C)(C)C([2H])(CC(=C)C)C1[2H] (stereo not given),i,/
Cc1ccc(-c2nc(C(=O)N3CCN(c4ccccc4C)CC3)no2)cc1,?,3.2
O=C(c1ccoc1)N1CCN(c2nnc3ccccn23)CC1,31.6µM*,16.7
COCc1ccc2c(c1)c(OC(C)(C)C(=O)NCCN1CCOCC1)nn2CCC(C)C,25.1µM*,-0.7
O=C(Nc1ncc(-c2ccccc2)c2c1OCC2)c1ccccc1,i,-7.6
CC(C)Nc1ncnc2c1CN(C1CCCNC1)C(=O)CN2C (stereo not given),63.1µM*,-1.6
SMILES,KDM5B inhibitor,IP6K1 inh
CC(C)(C)C(=O)/C=c1/[nH]c(=O)/c(=C\c2ccccc2OC(F)(F)F)s1,i,/
Cn1c(=O)oc2cc(S(=O)(=O)N3CCc4c(nc[nH]c4=O)C3)ccc21,i,-1.7
CC1(C(=O)NCCN2CCOCC2)CCCc2cnc(NCc3ccccc3)nc21 (stereo not given),35.5µM*,1.6
O=C(O)c1ccc(COc2cccc(Cl)c2)cc1,i,/
COc1ccc(CNC(=O)c2cc(-c3ccc(F)cc3)cc3ncn(C)c23)cc1OC,i,-10.2
Cc1ccc(NC(=O)CCc2c(C)[nH]n(-c3ccc(F)cc3)c2=O)cc1F,i,/
Cc1cccn2c(CNC(=O)CCc3cc4n(n3)CCCNC4)cnc12,25.1µM*,-6.9
O=C(CC1C(=O)OCCN1Cc1ccccc1)Nc1cccc(C(F)(F)F)c1 (stereo not given),i,2.6
CCc1ccccc1NC(=O)Cn1ccn2nc3c(c2c1=O)CCCC3,35.5µM*,-3.9
Cc1nn(-c2ncccn2)c2c1C(c1ccccc1OCCc1ccccc1)CC(=O)N2 (stereo not given),i,/
O=C(CCC[C@H]1NC[C@@H]2CC1CN(Cc1ccccc1)C2)N1CCCC1,i,-6.5
O=C1N(c2ccccc2)CC12CCN(S(=O)(=O)Cc1ccccc1)CC2,/,-13.1
O=c1cc(N2CCOCC2)oc2c(-c3ccccc3)nccc12,31.6µM*,-12.8
Cc1cccc(N2CCN(C(=O)c3noc(-c4ccc[nH]c4=O)n3)CC2)c1,28.2µM*,9.8
O=C(NCc1nnc2cc(-c3nc(C4CC4)no3)ccn12)c1c(F)cccc1F,25.1µM*,13.0
COc1ccc(F)cc1-c1cccc(C(=O)NCC(=O)NCCCc2ccccc2)c1,/,5.5
CN(C)c1ccc(CN2CCNc3cc(Nc4cccnc4)ncc3C2)cc1,i,-13.6
COc1cccc([S+](=O)([O-])NC[C@@H]2CC[C@H]3C[C@@H]2C3(C)C)c1,i,2.2
COc1ccc(C(=O)N2CCN(c3nc4c(OC)cccc4s3)CC2)cc1OC,i,5.6
Cc1nn(-c2ccccc2)c2c1C(C(C)C)N(C1CCCN(C(=O)c3ccc(F)cc3)C1)C2=O (stereo not given),/,4.3
Cc1cn2nc(C(=O)NCc3cccc(Cl)c3)cc2c(N(C)Cc2ccccc2)n1,25.1µM*,-6.4
Cc1ccc(-c2ccccc2CN2CCN(C(=O)c3cccc(Cl)c3)CC2)cc1Cl,/,-7.2
COc1ccc(CC(=O)N2CCN(C(=O)c3cccc(-c4cccc(OC)c4)c3)CC2)cc1,/,1.9
OCCNC(=S)Nc1ccccc1F,i,/
Cc1cc(C(=O)N2CCN(S(=O)(=O)c3ccc(C(C)C)cc3)CC2)c(C)n1C(C)C,i,/
SMILES,KDM5B inhibitor,IP6K1 inh
O=C(N[C@@H]1C[C@H](Cn2cc(CN3CCS(=O)(=O)CC3)nn2)[C@@H](O)[C@H]1O)c1cncnc1,14.1µM*,8.0
Cn1cnc(CN2CCNc3cc(Nc4ccccc4)ncc3C2)c1,i,-21.5
Cc1ccc2c(C(=O)O)cc(NC(=O)C3CCC3)cc2n1,22.4µM*,-2.6
COC(=O)c1ccccc1S(=O)(=O)N1CCC(C(=O)NCc2ccccn2)CC1,i,/
CN1CC(=O)N(C2CCNC2)Cc2c(NCC3CC3)ncnc21 (stereo not given),89.1µM*,-2.3
COc1cccc(N2C(=O)NC(=NC3CCCC3)C23CCCN(CC2CCCCC2)C3)c1 (stereo not given),i,-20.8
Cc1ccc2c(C(=O)N3CCOCC3)cc(NC(=O)C3CCC3)cc2n1,22.4µM*,0.4
Cc1cc(=O)n(CC(=O)Nc2cccc(Cl)c2)c(N2CCc3ccccc3C2)n1,12.6µM*,-3.4
Cc1cc(-c2ccc(C)c(S(=O)(=O)NC3CCCCC3)c2)on1,i,-3.0
CN1CC(=O)N(C2CCCNC2)Cc2c(NCCOc3ccccc3)ncnc21 (stereo not given),44.7µM*,-4.6
O=C1CC2(CCN(C(=O)c3ccccc3)CC2)Oc2ccccc2N1,i,0.2
CCCC(=O)N1Cc2ccccc2CC2(CCCN2CCC)C1 (stereo not given),?,-7.7
Cc1[nH]cnc1CN1CCNc2cc(-c3ccccc3)ncc2C1,31.6µM*,-3.5
CCOC(=O)C1=C(CN2CCN(c3ccccn3)CC2)NC(=O)NC1c1cccc(OC)c1OC (stereo not given),i,/
Cn1cc(CN2CCOC[C@H]2c2nc(C(C)(C)C)co2)c2ccccc21,i,3.7
Cc1cn2nc(-c3nc(C4CCCN(C(=O)c5ccc(C)s5)C4)no3)cc2c(=O)[nH]1 (stereo not given),28.2µM*,-15.7
